Source: PubChem
TGFb SMAD3 inh: inhibitors of TGF-b signaling | HepG2 CAGA-GFP TGF-b/SMAD3 reporter, GFP fluorescence, 18 h; TGF-beta stimulated, 500 pg/mL final | Potency, µM (top dose mostly 46.1 µM), for inactives: top-dose activity, negative = inhibition, most hits filed as inhibitors | hit rate 1.2% among 410,000 | AID 588855; note: % is set by controls: 0 for no effect and ±100 for the full control effect; nearly all actives have a fitted effect of over 65% in size
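First, reporter cells (HEPG2 CAGA-GFP) rested 2 h at 37 degrees C. Next, compounds were pinned in and TGF-beta added to 500 pg/mL final. After 18 h, GFP was imaged per cell and summed per well.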
HepG2 tox: HepG2 cytotoxicity, counter-screen for TGF-b inhibitors. HepG2 CAGA-GFP viability, ATP luminescence, 18 h. Potency, µM (top dose mostly 46.1 µM), for inactives: top-dose activity change, negative = cytotoxicity, usual class: cytotoxic. hit rate 0.76% among 410,000. AID 588856
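HepG2 CAGA-GFP cells (1000/well, DMEM with 1% FBS) received compound, then TGF-beta at 500 pg/mL final, and were incubated 18 hours at 37 degrees C. Viability was read by CellTiter-Glo luminescence. Media-only wells were set as complete cell-killing and DMSO as no toxicity.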
ATXN2 expr inh: ATXN2 expression inhibition; HEK-293 ATXN2-luciferase reporter, luminescence, 24 h; Potency, µM (series often up to 57 µM), without a hit: at the top dose activity change, negative = inhibition, most hits filed as inhibitors; hit rate 0.72% among 360,000; note: % is set by controls: 0 for no effect and ±100 for the full control effect; nearly all actives have a fitted effect of over 55% in size
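ATXN2-luciferase reporter cells (luciferase flanked by upstream and downstream ATXN2 gene portions) were treated 24 h at 37 °C with compounds at up to 57 uM. SteadyGlo luminescence gave expression; GF-AFC fluorescence gave viability.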
GLP-1R inv ag: GLP-1 receptor (human) inverse agonism; P43220; HEK293 GLP-1R CRE-luciferase, luminescence, 24 h; GLP-1R form is constitutively active; Potency, µM (doses to about 38.3 µM), without a hit: at the highest dose activity change, negative = inhibition, usual class: inhibitors; hit rate 1.6% among 410,000; AID 624417; note: % is set by controls: 0 for no effect and ±100 for the full control effect; nearly all actives have a fitted effect of over 55% in size
Target sequence (P43220 whole entry, looked up): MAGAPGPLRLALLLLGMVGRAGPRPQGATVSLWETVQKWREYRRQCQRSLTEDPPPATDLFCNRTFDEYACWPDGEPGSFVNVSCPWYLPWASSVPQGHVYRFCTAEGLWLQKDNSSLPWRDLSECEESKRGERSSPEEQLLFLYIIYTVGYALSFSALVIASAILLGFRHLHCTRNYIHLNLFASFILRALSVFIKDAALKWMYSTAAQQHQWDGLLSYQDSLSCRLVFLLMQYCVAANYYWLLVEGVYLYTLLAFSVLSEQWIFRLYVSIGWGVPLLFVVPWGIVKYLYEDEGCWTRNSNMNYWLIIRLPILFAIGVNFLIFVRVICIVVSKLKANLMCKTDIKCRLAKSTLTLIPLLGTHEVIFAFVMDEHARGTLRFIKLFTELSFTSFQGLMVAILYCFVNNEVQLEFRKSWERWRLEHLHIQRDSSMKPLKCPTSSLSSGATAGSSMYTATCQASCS
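qHTS in 1536-well format: reporter HEK293 cells expressing constitutive GLP-1R activity in DMEM + 10% Nu serum, 24 hr with compounds at 37 deg C, luminescence read after 12 min with detection reagent.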
GLP1R ag: activates the human GLP-1 receptor | hit rate 0.007% among 380,000 | AID 624172 | Potency, µM (series often up to 45.6 µM), inactives show at the top dose activation, most hits filed as activators | HEK293 GLP-1R CRE-luciferase, luminescence, 4-6 h; cells express a hypersensitive GLP-1R form; note: % of control where 0% means no effect
S2 tox: cell viability loss in ATXN counter-screen; S2 cells (HEK-293 line with an ATXN2-luciferase reporter) viability, CellTiter-Fluor protease fluorescence, 24 h; Potency, µM (highest dose often 56.7 µM), usual class: cytotoxic; hit rate 0.49% among 400,000; AID 651635; note: nearly all actives have a fitted effect of over 40% in size
Active calls of the source: *; i = inactive; ? = inconclusive; / = no result given. Shown are actives, neighbours in structure and some others; about 3.7% of the full set was active somewhere. Calls come from the whole dose curve; as a rule, active = well fitted curve in the direction sought with a large enough effect; inconclusive = small, poorly fitted or top-dose-only effect, or another doubt; inactive = no such curve, though single readings can be large; an effect the other way counts as inactive or inconclusive. Potency is the fitted concentration of half-maximal effect.

SMILES | TGFb SMAD3 inh | HepG2 tox | ATXN2 expr inh | GLP-1R inv ag | GLP1R ag | S2 tox
CCN(CC)c1ccc(NC(=O)CSc2nc(-c3cccs3)cc(C(F)(F)F)n2)cc1 | 6.2% | -2.2% | 3.8% | 3.3% | -2.7% | i
CCOC(=O)CSC1=NC(=O)/C(=C/c2ccc(OC)cc2)S1 | ? | -40.8% | 7.08µM* | ? | -1.8% | 7.94µM*
Nc1cccnc1S(=O)(=O)c1ccccc1 | 0.0% | -2.5% | 10.8% | 12.8% | -4.5% | i
Nc1nc(N)c2cc(S(=O)(=O)c3cccc(C(F)(F)F)c3)ccc2n1 | -18.9% | 1.26µM* | / | 38.8% | -6.2% | i
O=C1COc2ccc(C(=O)/C=C/c3ccccc3)cc2N1 | 8.91µM* | -15.0% | -1.3% | ? | -22.3% | i
C=CC(COCc1ccccc1)N([C@@H](Cc1ccccc1)C(=O)OC)S(=O)(=O)c1ccccc1Br (stereo partly drawn) | ? | -20.1% | 2.2% | 3.55µM* | -2.2% | i
Cc1ccc(OCC(O)CNC2CCCC2)c(C)c1 (stereo not drawn) | -3.2% | -3.6% | / | ? | 4.0% | ?
Cc1ccc(C(=O)N(Cc2nc3ccccc3c(=O)[nH]2)C2CCCC2)cc1 | -9.2% | -13.6% | -30.0% | ? | -10.5% | i
COc1cc(OC)c(S(=O)(=O)Nc2ccc(C)cn2)cc1NC(C)=O | -12.6% | 10µM* | 10.1% | 0.8% | 8.8% | i
O=C(O)CC(O)CC(O)/C=C/c1c(C2CC2)nc2ccccc2c1-c1ccc(F)cc1 (stereo not drawn) | / | / | / | / | 21.2% | /
CC(C)=CCc1c(O)cc2c(=O)c3ccc(O)cc3oc2c1O | ? | -38.4% | 22.9% | 63.7% | 10.8% | ?
CCc1ccc(S(=O)(=O)Nc2cc(SCC(=O)O)c(O)c3ccccc23)cc1 | ? | 17.8µM* | / | -1.9% | 1.9% | i
OC(C[n+]1c(Cl)ccc2ccccc21)c1ccccc1 (stereo not drawn) | -3.2% | 3.1% | / | / | / | /
C=CCC[C@H](Cc1ccc(F)cc1)C(=O)OC[C@H](Cc1c[nH]c2ccccc12)NC(=O)[C@H](CC=C)CC(=O)N(CCO)Cc1ccccc1 | ? | -26.5% | ? | ? | -1.8% | 31.6µM*
CCOC(=O)/C(=N\Nc1ccccc1Cl)N(C)C1CCCCC1 | -2.2% | -20.9% | -2.5% | 8.91µM* | 15.5% | i
COc1ccc(NC(=O)c2cc([N+](=O)[O-])ccc2O)cc1 | 11.2µM* | 10µM* | / | ? | -13.1% | ?
COc1cccc(CNC(=O)c2c(OC)cc(=O)n3c2CCN(C(=O)c2ccc(C)nc2)CC3)c1 | / | / | / | / | / | i
COc1ccc(C2C=C3CNS(=O)(=O)C3CC2OC(=O)c2ccc(C(F)(F)F)cc2)cc1 (stereo not drawn) | 14.1µM* | -88.4% | / | / | / | /
CCC(C)Sc1ccc(-c2nc3ccccn3c2NCc2ccccc2)cc1OC (stereo not drawn) | 12.6µM* | -60.0% | ? | -3.9% | -3.3% | ?
Cc1ccc(S(=O)(=O)N2CCN(C(=O)C3COc4ccccc4O3)CC2)cc1C (stereo not drawn) | ? | -7.6% | 4.4% | ? | 4.8% | i
Cc1cccc(-c2nc(SCC(=O)Nc3ccc4c(c3)OCO4)c(-c3ccccc3)[nH]2)c1 | 12.6µM* | -22.3% | ? | ? | / | ?
N/C(=N\OC(=O)c1cc([N+](=O)[O-])ccc1Cl)c1ccccn1 | 3.6% | -31.5% | -8.5% | 2.8% | 4.7% | ?
CSC1=C(C#N)C(c2ccccc2Cl)C2=C(N1)c1ccccc1C2=O (stereo not drawn) | 18.5% | 5.4% | -18.4% | 18.2% | 0.9% | ?
CC1CCCN(C(=O)c2cc3ccc4cccnc4c3[nH]2)C1 (stereo not drawn) | ? | -50.3% | / | 6.31µM* | / | /
O=[N+]([O-])c1cc(-c2csc(NCCc3nc4cc(Cl)c(N5CCCCC5)cc4n3CCCO)n2)ccc1Cl | -28.3% | -3.2% | ? | 2.24µM* | -1.2% | ?
COc1ccc(-c2ccoc2)cc1C1C2C=CCC(C)C2C(=O)N1Cc1ccccc1 (stereo not drawn) | 15.8µM* | -28.3% | / | / | / | /
CCCCCCCCCCN(CCCCCCCCCC)c1ccccc1 | -5.3% | -26.1% | / | / | / | /
CCOC(=O)N(C)c1c(CC)nc2c(OCc3ccc(Cl)cc3Cl)cccn12 | -16.7% | -10.1% | ? | ? | 8.6% | ?
COc1ccc(OC)c(NC(=O)c2c(C)oc3ncnc(N4CCOCC4)c23)c1 | -22.9% | -15.6% | / | -1.9% | / | /
